Results reported in PubChem BioAssay (NCATS).
Records with an inconclusive call do not appear. Active and inactive are the calls of the source. Unless noted, calls follow the shape of the dose curve; as a rule, active = well fitted curve in the direction sought with a large enough effect; inconclusive = small, poorly fitted or top-dose-only effect, or another doubt; inactive = no such curve, though single readings can be large; an effect the other way counts as inactive or inconclusive.

Experiments:
[1] = Cell Viability - BJ (AID 421; calls by dose curve;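 also: potency is read from the fitted curve at half-maximal effect; cells exposed to compound for 40 hours at 37 °C before readout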); conditions: BJ fibroblast viability, qHTS
In short: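 Luminescent ATP signal (CellTiter-Glo, 20 min at room temperature) served as the read-out of viable BJ cells after 40 hours of compound treatment. Responses were scaled between DMSO and 100 uM tamoxifen, and AC50 values were obtained by Hill modeling.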

[2] = Cell Viability - Jurkat (AID 426;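 active = dose-dependent loss of cell ATP signal giving a full or clear fitted curve, ranked by lower potency value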;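 also: potency is read from the fitted curve at half-maximal effect; cells exposed to compound for 40 hours at 37 °C before ATP read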); conditions: qHTS
In short: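 Cytotoxicity was scored as loss of cellular ATP, measured by luciferase-based luminescence, in Jurkat clone E6-1 cells after 40 h compound treatment; tamoxifen and doxorubicin served as positive controls.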

[3] = Cell Viability - Hek293 (AID 427;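 active = compounds whose dose-response curve shows a full or clear partial loss of cell viability, called from curve shape rather than a numeric limit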;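 also: potency is read from the fitted curve at half-maximal effect; cells exposed to compound for 40 hours at 37 °C before reading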); conditions: qHTS
In short: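 Luminescent ATP read-out (CellTiter-Glo, 20 min RT) after 40 hr compound exposure at 37 °C in complete medium. Signal normalized to DMSO (basal) and 100 uM tamoxifen (100% inhibition); concentration-response fitted with the standard Hill equation to give AC50.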

[4] = Cell Viability - HepG2 (AID 433; calls by dose curve;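 also: potency is read from the fitted curve at half-maximal effect; potency for ATP loss meaning cytotoxicity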); conditions: qHTS
In short: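 ATP luminescence (CellTiter-Glo) after 40 h compound exposure, 37 °C, HepG2, 1500 cells/well, complete medium. Normalized: DMSO = basal, 100 uM tamoxifen = 100% inhibition. AC50 via standard Hill equation.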

[5] = Cell Viability - MRC5 (AID 434; calls by dose curve;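 also: potency is read from the fitted curve at half-maximal effect; cells exposed to compound for 40 hours at 37 °C; potency reflects cytotoxicity seen as loss of intracellular ATP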); conditions: MRC5 lung fibroblast viability, qHTS
In short: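 ATP luminescence read-out (CellTiter-Glo, 20 min RT) after 40 hr, 37 °C compound exposure of 1500 MRC5 cells/well. Data normalized to DMSO (basal) and 100 uM tamoxifen (100% inhibition); AC50 from standard Hill equation.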

[6] = Cell Viability - SK-N-SH (AID 435; calls by dose curve; also: potency is read from the fitted curve at half-maximal effect); conditions: SK-N-SH neuroblastoma cell viability qHTS
In short: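 CellTiter-Glo ATP luminescence, 20 min RT read; cells pre-plated 5 hr, compound 40 hr at 37 °C, 1500 cells/well, complete medium. Normalized DMSO = 0, 100 uM tamoxifen = 100% inhibition; Hill-fit AC50.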

[7] = molecular target: Mitogen-activated protein kinase 10 (Mus musculus) (UniProt Q61831); test: JNK3 AlphaScreen Assay (AID 530; active = well fitted curve in either direction with a large enough effect, not every such curve was filed as active;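 also: kinase came from lysate of stimulated human HepG2 cells; signal reports phosphorylation of biotinylated GST-cJun 1-79 at Ser73 with 10 µM ATP; % is scaled to controls: 0 for no effect and ±100 for the full control effect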); conditions: JNK3 lysate, c-Jun phosphorylation; series mostly up to 57.1 µM
In short: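 HepG2 lysate (IL-1b/TNFa pre-activated) + biotin-GST-cJun 1-79 + anti-pSer73 cJun; cpd titration, 15 min RT; ATP 10 uM start; Tris pH 7.6, MgCl2, DTT, vanadate; beads in EDTA buffer; AlphaScreen.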

[8] = Cell Viability - N2a (AID 540); conditions: N2a mouse neuroblastoma cell viability; activity change, negative = cytotoxicity: at 92.2 µM (top of the series);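 also: plate controls were DMSO alone for no effect and tamoxifen control for full effect; nearly all actives have a fitted effect of over 45% in size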
In short: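 In this qHTS cytotoxicity screen, ATP-dependent luciferase luminescence reports viable N2a cells after a 40 hr compound exposure in complete culture medium. Potencies are AC50 values from standard Hill equation fits.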

[9] = Cell Viability - NIH 3T3 (AID 541); conditions: NIH 3T3 cell viability, qHTS; activity change, negative = cytotoxicity: at 92.2 µM (top of the series);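 also: plate controls were DMSO alone for no effect and tamoxifen positive control for full effect; nearly all actives have a fitted effect of over 25% in size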
In short: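 In this cytotoxicity screen, acute toxicity is scored as an ATP drop measured by CellTiter-Glo in NIH 3T3 fibroblasts following a 40 hr, 37 °C incubation with compound.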

[10] = Cell Viability - HUV-EC-C (AID 542); conditions: HUV-EC-C endothelial cell viability, qHTS; series mostly up to 92.2 µM; also: % is scaled to controls: 0 for no effect and ±100 for the full control effect; nearly all actives have a fitted effect of over 35% in size
In short: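 Concentration-dependent ATP loss in HUV-EC-C cells is the measure. Exposure lasts 40 hr at 37 °C; luminescence follows CellTiter-Glo addition, and Hill fits give AC50.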

[11] = Cell Viability - H-4-II-E (AID 543); conditions: H-4-II-E rat hepatoma viability; series mostly up to 92.2 µM; also: % is scaled to controls: 0 for no effect and ±100 for the full control effect; nearly all actives have a fitted effect of over 35% in size
In short: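 AC50 from Hill-modelled qHTS concentration-response curves. H-4-II-E rat hepatoma cells in complete medium, 40 hr exposure at 37 °C, viability by CellTiter-Glo ATP luminescence.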

[12] = Cell Viability - SH-SY5Y (AID 544); conditions: SH-SY5Y neuroblastoma cell viability; viability change, negative = cytotoxic: at 92.2 µM (top of the series); also: nearly all actives have a fitted effect of over 55% in size
In short: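 Quantitative HTS in SH-SY5Y neuroblastoma cells, 40 hr treatment at 37 °C, ATP content by luciferase luminescence; AC50 from Hill fits.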

[13] = Cell Viability - Renal Proximal Tubule (AID 545); conditions: renal proximal tubule cells viability, primary cells of rat origin; series mostly up to 91.7 µM; also: nearly all actives have a fitted effect of over 40% in size
In short: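 Rat kidney proximal tubule cells, freshly isolated; 1000 cells/well, 5 hr settle, compound 40 hr 37 °C. CellTiter-Glo 20 min RT, luminescence read. AC50 by standard Hill fit.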

[14] = Cell Viability - Mesenchymal (AID 546); conditions: mesenchymal cells viability, qHTS; series mostly up to 91.7 µM;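 also: cells exposed to compound for 40 hours before reading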
In short: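 Human renal mesenchymal cells (glomerulus-derived), 1000 cells/well, 5 hr 37 °C pre-incubation; compound 40 hr, 37 °C; CellTiter-Glo, 20 min RT; luminescence; AC50 via Hill equation.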

[15] = Cellular Toxicity (caspase-3) HepG2 (AID 654); conditions: HepG2 caspase-3 activation, luminescence; series mostly up to 92.2 µM;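 also: cells exposed to compound for 16 hours before reading; 0% = DMSO alone and 100% = caspase signal from 100 µM tamoxifen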
In short: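 Concentration-response AC50 values reflect caspase-3/7 induction in HepG2 cells after 16 hours of compound exposure, quantified by luminescence from liberated aminoluciferin and referenced to 100 uM tamoxifen as full stimulation.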

[16] = Cellular Toxicity (caspase-3) Jurkat (AID 655); conditions: Jurkat caspase-3 activation, luminescence; caspase-3 activation: at 92.2 µM (top of the series), DMSO = 0%, tamoxifen = 100%;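 also: cells exposed to compound for 16 h at 37 °C before reading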
In short: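 Luminescent caspase-3/7 readout (aminoluciferin substrate cleavage) in human T-cell leukemia Jurkat cells after 16 hr compound exposure. Concentration-response normalized to DMSO and 100 uM tamoxifen; AC50 by standard Hill equation.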

[17] = Cellular Toxicity (caspase-3) HUV-EC-C (AID 656); conditions: HUV-EC-C cells, caspase-3 activation (apoptosis), vehicle = 0, 100 µM tamoxifen = 100%; series mostly up to 92.2 µM
In short: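 Luminescent caspase-3/7 activation (aminoluciferin substrate cleavage) in HUV-EC-C cells after 16 hr compound exposure, 37°C. Signal normalized to DMSO basal and 100 uM tamoxifen as 100%; AC50 from concentration-response fitted with the Hill equation.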

[18] = Cellular Toxicity (caspase-3) SHSY5Y (AID 657); conditions: SH-SY5Y caspase-3 activation, DMSO zero, 10 µM staurosporine = 100%; series mostly up to 91.7 µM;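 also: cells exposed to compound for 16 hours at 37 °C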
In short: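 Luminescent caspase-3/7 readout (aminoluciferin release) in SH-SY5Y cells after 16 h compound exposure in complete medium. Activity scaled between DMSO basal and 10 uM staurosporine as 100%; concentration-response fitted to Hill equation for AC50.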

[19] = Cellular Toxicity (caspase-3) BJ (AID 658); conditions: BJ fibroblasts, luminescence, normalized: DMSO 0%, staurosporine 100%; series mostly up to 91.7 µM
In short: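 qHTS, BJ fibroblasts, 1000 cells/well; 5 hr preincubation, 16 hr compound, 37 °C; Caspase-Glo 3/7 reagent, 1 hr RT; luminescence. DMSO = 0%, 10 uM staurosporine = 100%. Hill-equation AC50.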

[20] = Cellular Toxicity (caspase-3) MRC-5 (AID 659); conditions: MRC-5 cells, luminescence, normalized: DMSO 0%, 10 µM staurosporine 100%; series mostly up to 91.7 µM;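 also: cells exposed to compound for 16 h at 37 °C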
In short: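 MRC-5 fibroblasts, 1500/well; 16 h cpd, 37 °C; Caspase-Glo 3/7, 1 h RT; lumi read. Norm: DMSO = 0%, 10 uM staurosporine = 100%. Hill-fit AC50 from qHTS conc-response.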

CC(C)N(C)C
inactive: Potency [1] > 92 µM | Potency [2] > 92 µM | Potency [3] > 92 µM | Potency [4] > 92 µM | Potency [5] > 92 µM | Potency [6] > 92 µM | outcome [7] | activity change, negative = cytotoxicity [8] -3.04% | Potency [9] | Potency [10] | Potency [11] | Potency [12] | Potency [13] | Potency [14] | Potency [15] | caspase-3 activation [16] -0.157% | outcome [17] | outcome [18] | outcome [19] | outcome [20]

c1ccc2[nH]cnc2c1
inactive: Potency [1] > 92 µM | Potency [2] > 92 µM | Potency [3] > 92 µM | Potency [4] > 92 µM | Potency [5] > 92 µM | Potency [6] > 92 µM | outcome [7] | activity change, negative = cytotoxicity [8] -1.37% | Potency [9] | Potency [10] | Potency [11] | Potency [12] | Potency [13] | Potency [14] | Potency [15] | caspase-3 activation [16] 1.18% | outcome [17] | outcome [18] | outcome [19] | outcome [20]

CCCC(C)CO (stereo not drawn)
inactive: Potency [1] > 92 µM | Potency [2] > 92 µM | Potency [3] > 92 µM | Potency [4] > 92 µM | Potency [5] > 92 µM | Potency [6] > 92 µM | outcome [7] | activity change, negative = cytotoxicity [8] 3.82% | Potency [9] | Potency [10] | Potency [11] | Potency [12] | Potency [13] | Potency [14] | Potency [15] | caspase-3 activation [16] 0.921% | outcome [17] | outcome [18] | outcome [19]

Cc1ccco1
inactive: Potency [1] > 92 µM | Potency [2] > 92 µM | Potency [3] > 92 µM | Potency [4] > 92 µM | Potency [5] > 92 µM | Potency [6] > 92 µM | outcome [7] | activity change, negative = cytotoxicity [8] 0.379% | Potency [9] | Potency [10] | Potency [11] | Potency [12] | Potency [13] | Potency [14] | Potency [15] | caspase-3 activation [16] 0.939% | outcome [17] | outcome [18] | outcome [19] | outcome [20]

CC(C)(C)c1ccc(OCC2CO2)cc1 (stereo not drawn)
inactive: Potency [1] > 92 µM | Potency [2] > 92 µM | Potency [3] > 92 µM | Potency [4] > 92 µM | Potency [5] > 92 µM | Potency [6] > 92 µM | outcome [7] | activity change, negative = cytotoxicity [8] -14.9% | Potency [9] | Potency [10] | Potency [11] | Potency [12] | Potency [13] | Potency [14] | Potency [15] | caspase-3 activation [16] 15.6% | outcome [17] | outcome [18] | outcome [19]

CCN(Cc1ccccc1)c1ccccc1
inactive: Potency [1] > 92 µM | Potency [2] > 92 µM | Potency [3] > 92 µM | Potency [4] > 92 µM | Potency [5] > 92 µM | Potency [6] > 92 µM | outcome [7] | activity change, negative = cytotoxicity [8] 15.1% | Potency [9] | Potency [10] | Potency [11] | Potency [12] | Potency [13] | Potency [14] | Potency [15] | caspase-3 activation [16] 1.93% | outcome [17] | outcome [18] | outcome [19] | outcome [20]

Nc1cccc(O)c1
inactive: Potency [1] > 92 µM | Potency [2] > 92 µM | Potency [3] > 92 µM | Potency [4] > 92 µM | Potency [5] > 92 µM | Potency [6] > 92 µM | outcome [7] | activity change, negative = cytotoxicity [8] 4.14% | Potency [9] | Potency [10] | Potency [11] | Potency [12] | Potency [13] | Potency [14] | Potency [15] | caspase-3 activation [16] 0.69% | outcome [17] | outcome [18] | outcome [19] | outcome [20]

CCOCCO
inactive: Potency [1] > 92 µM | Potency [2] > 92 µM | Potency [3] > 92 µM | Potency [4] > 92 µM | Potency [5] > 92 µM | Potency [6] > 92 µM | outcome [7] | activity change, negative = cytotoxicity [8] -17.9% | Potency [9] | Potency [10] | Potency [11] | Potency [12] | Potency [13] | Potency [14] | Potency [15] | caspase-3 activation [16] 0.459% | outcome [17] | outcome [18] | outcome [19] | outcome [20]

CCOCC(=O)O
inactive: Potency [1] > 92 µM | Potency [2] > 92 µM | Potency [3] > 92 µM | Potency [4] > 92 µM | Potency [5] > 92 µM | Potency [6] > 92 µM | outcome [7] | activity change, negative = cytotoxicity [8] -1.83% | Potency [9] | Potency [10] | Potency [11] | Potency [12] | Potency [13] | Potency [14] | Potency [15] | caspase-3 activation [16] -1.08% | outcome [17] | outcome [18] | outcome [19] | outcome [20]

CC(=O)C1(C)CC2=C(CCCC2(C)C)CC1C (stereo not drawn)
inactive: Potency [1] > 92 µM | Potency [2] > 92 µM | Potency [3] > 92 µM | Potency [4] > 92 µM | Potency [5] > 92 µM | Potency [6] > 92 µM | outcome [7] | activity change, negative = cytotoxicity [8] -8.12% | Potency [9] | Potency [10] | Potency [11] | Potency [12] | Potency [13] | Potency [14] | Potency [15] | caspase-3 activation [16] -0.117% | outcome [17] | outcome [18] | outcome [19] | outcome [20]

CCOc1cc(OCC)c(C(C)=O)cc1OCC
inactive: Potency [1] > 92 µM | Potency [2] > 92 µM | Potency [3] > 92 µM | Potency [4] > 92 µM | Potency [5] > 92 µM | Potency [6] > 92 µM | outcome [7] | activity change, negative = cytotoxicity [8] -7.23% | Potency [9] | Potency [10] | Potency [11] | Potency [12] | Potency [13] | Potency [14] | Potency [15] | caspase-3 activation [16] -0.274% | outcome [17] | outcome [18] | outcome [19] | outcome [20]
